Shown are actives, neighbours in structure and some others; about 1.2% of the full set was active somewhere.
gsp antag – gsp mutant antagonism; gsp-mutant cells, cAMP HTRF, 30 min; Potency, µM (doses to about 76.9 µM), for inactives: at the top dose activity change, negative = inhibition, usual class: inhibitors; hit rate 0.4% among 340,000; calls by dose curve; cell line not stated here;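 also: intracellular cAMP measured with PDE inhibitor Ro 20-1724 present during compound exposure; potency is read from the fitted curve at half-maximal effect; % is scaled to controls: 0 for no effect and ±100 for the full control effect; nearly all actives have a fitted effect of over 65% in size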
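Measurement of cellular cAMP by homogeneous time-resolved fluorescence following a 30 min compound exposure at 37C. The PDE inhibitor […] was present throughout; the assay buffer was DPBS with 0.05% BSA and 0.005% Tween 20.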
RXFP1 ag – RXFP1 (human) receptor agonism; Q9HBX9; HEK293T-RXFP1 cAMP TR-FRET, 30 min; response scale: percent of porcine relaxin response, buffer zero; Potency, µM (series often up to 57.5 µM), for the others: at the top dose activation, actives largely listed as activators; hit rate 0.3% among 370,000; active = well fitted activation curve with a large enough effect; inconclusive = small, poorly fitted or top-dose-only effect; also: potency is read from the fitted curve at half-maximal effect; % is scaled to controls: 0 for no effect and ±100 for the full control effect; nearly all actives have a fitted effect of over 60% in size
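cAMP rise read by TR-FRET after 30 min, 37C compound exposure (up to 58 uM) in RXFP1-transfected HEK293 cells with Ro 20174 present. EC50 from Hill-equation fits, with 29 nM porcine relaxin as 100% and buffer as basal.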
RXFP1 antag – antagonists of human relaxin receptor RXFP1; AID 1259400; hit rate 0.59% among 350,000; HEK293-RXFP1, relaxin-stimulated cAMP HTRF, 30 min; active compounds read low; activity change, negative = inhibition, % at 57.5 µM; Q9HBX9;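 active = activity change of -60% or lower, but not beyond a set lower limit; inconclusive = change between -60% and -40%, or beyond the set limit; inactive = change above -40%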; also: % is scaled to controls: 0 for no effect and ±100 for the full control effect
gsp ag – activates gsp, the McCune-Albright syndrome mutation; gsp mutant cells, cAMP HTRF, 30 min; Potency, µM (doses to about 76.9 µM), for the others: top-dose activation (cAMP increase), most hits filed as activators; hit rate 0.13% among 340,000; AID 624287; active = well fitted activation curve with a large enough effect; inconclusive = small, poorly fitted or top-dose-only effect, or another doubt; inactive = no such curve, though single readings can be large or run the other way; cell line not stated here;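 also: phosphodiesterase inhibitor Ro 20-1724 added with compounds to block cAMP breakdown; potency is read from the fitted curve at half-maximal effect; nearly all actives have a fitted effect of over 60% in size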
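Cells stably selected in G418 were plated at 2000/well, grown 16-24 hr, then given compounds in DMSO with the PDE inhibitor […] (300 uM solution added) for 30 min at 37C; cAMP was read by HTRF.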
pAkt inh – inhibitors of Akt phosphorylation; Neuro2A IGF-stimulated pAkt S473 HTRF, 20 min; active compounds read low; activity change, % for hits at 50 µM; hit rate 0.32% among 360,000; in the data active = activity change below about -80%; inconclusive = mostly about -51% to -80%; also: % is scaled to controls: 0 for no effect and ±100 for the full control effect
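Single-point screen (50 µM final compound) in Neuro2A cells stimulated 20 min with 6 nM IGF at 37 deg C. After lysis, Ser473-phosphorylated Akt read by HTRF (ex 330 nm, em 615/665 nm) as the 665/615 ratio.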
Active calls of the source: *; i = inactive; ? = inconclusive; · = no result shown; [ ] = another dose, or the depositor's remark.

SMILES	gsp antag	RXFP1 ag	RXFP1 antag	gsp ag	pAkt inh
CC1=NN(c2ccccc2)C(=O)C1N=Nc1ccc(C)cc1 (stereo unspecified)	·	0%	·	·	·
CS(=O)(=O)c1ncc(Cl)c(C(=O)Nc2ccc3ccccc3c2)n1	4%	1%	-93*	-19%	i
CCn1cnc2sc(C(=O)N(Cc3ccc(N(C)C)cc3)Cc3ccco3)c(C)c2c1=O	7%	6%	-11	15%	-109%*
CCOc1cc(CNc2ccc(N(C)C)cc2)cc(Br)c1OCC(=O)NC(C)(C)C	?	0%	-109*	-41%	i
Cc1ccc(C(=O)Nc2sc3c(c2C#N)CCCCC3)cc1C	-8%	3%	-14	27%	-95%*
O=C(CCn1c(=S)[nH]c2cc3c(cc2c1=O)OCO3)N1CCc2ccccc2C1	·	-1%	·	·	·
COc1cccc(-c2nnc(SC(C(=O)c3c[nH]c4ccccc34)c3ccccc3)n2C)c1 (stereo unspecified)	?	0%	-77*	-4%[15.4 µM]	i
Clc1ccc(C2=NNC(=NCc3ccccc3)SC2)cc1	7.1µM*	-1%	-16	12%[15.4 µM]	i
Cc1ccc(CNC(=O)c2ccc3c(c2)c(C)c(C)n3Cc2ccc(Cl)cc2)o1	·	0%	-15	·	·
COC(=O)c1sc2cccc(F)c2c1S(=O)(=O)N1CCN(c2ccccc2OC)CC1	·	27%	-30	·	·
ON=Cc1cccn1-c1ccccc1	6%	0%	0	-18%	i
O=C(CNC(=O)N1CC(=O)Nc2ccccc21)NCc1ccccc1Cl	4%	-1%	-61*	-1%	i
Cc1noc(C)c1CSCC(=O)Nc1nc(-c2ccc(F)c(F)c2)cs1	35µM*	1%	-34	14%[15.4 µM]	i
COc1ccc(NC(=O)CN(c2cc(C)cc(C)c2)S(=O)(=O)c2c(C)n[nH]c2C)cc1	-19%	0%	·	-34%	i
COc1ccc2c(Sc3ccccc3)c(C(=O)N3CCC(C)CC3)[nH]c2c1	·	0%	-33	·	·
CC1=C(SCc2ccccc2)C(=O)c2ccccc2C1=O	-12%	·	?	11µM*	i
O=C(O)C1CSC2(c3ccc4c(c3)OCCO4)CCC(=O)N12 (stereo unspecified)	-5%	1%	4	-18%	-115%*
CCOc1ccc(NC(=O)CC2C(=O)N(c3cccc(C)c3)C(=O)N2Cc2ccco2)cc1 (stereo unspecified)	·	2%	8	·	·
CCN1CCN(C(=O)c2cc(-c3ccc(Cl)s3)nc3ccccc23)CC1	7%	29%	-4	?	i
COc1ccc2c(CNCCc3ccc(SC)cc3)c(C(=O)O)n(Cc3ccc(F)cc3)c2c1	·	4%	·	·	·
CCc1ccc(CN(Cc2ccco2)C(=O)c2ccc(OC)cc2)cc1	·	-3%	-63*	·	·
O=C(CNC(=O)c1ccccc1F)NCCN1C(=O)S/C(=C\c2ccccc2Cl)C1=O	-4%	-1%	-24	-38%	i
CC(=O)N(c1ccccc1C)C1CCCC1	14%	3%	-15	-3%[15.4 µM]	i
CCN(CC)CCOC(=O)c1ccc(NC(=O)c2cc3c(s2)-c2ccccc2OC3)cc1	·	6%	·	·	·
Cc1ccc(NC(=O)c2cc(N3C(=O)C=CC3=O)ccc2N2CCOCC2)cc1Cl	18%	-1%	-71*	2%	i
SMILES	gsp antag	RXFP1 ag	RXFP1 antag	gsp ag	pAkt inh
CC1CCCCC12NC(=O)N(CC(=O)Nc1sc3c(c1C(N)=O)CCC3)C2=O (stereo unspecified)	0%	-1%	-8	?	-120%*
O=C(CS(=O)(=O)c1ccc(Cl)cc1)Nc1nnc(-c2cccs2)o1	1%	3%	-75*	?	i
CC(=O)Nc1cccc(Nc2nc3ccccc3n3c(C)nnc23)c1	·	0%	-3	·	·
CC(NC(=O)C1CCC1)c1ccc2c(c1)OCO2 (stereo unspecified)	2%	0%	6	33%	i
Cc1nn(-c2ccccc2)c2sc(C(=O)Nc3cccc(Cl)c3)cc12	·	0%	-6	·	·
O=C(Nc1cccc(S(=O)(=O)N2CCCCC2)c1)c1ccc(Cl)nc1	50µM*	·	-10	-17%	i
Nc1cc(=O)[nH]c(SC/C=C/c2ccccc2)n1	-7%	0%	-1	-21%	i

High-throughput results (PubChem BioAssay)
